The campaign covered roughly 87,000 compounds. About 540 (0.62%) were called active. The rule behind the calls is not given here. Shown is part of a subset that was picked to be rich in actives. Measured potencies and affinities stand elsewhere.
test: MT1-MMP gene expression reporter suppression – cell-based, luciferase reporter, luminescence (AID 618); conditions: MT1-MMP promoter luciferase reporter cells;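 note: actives suppress MT1-MMP promoter-driven transcription so potencies describe inhibitors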

SMILES | outcome
COC(=O)CSc1nc(-c2ccc(F)cc2)cc(C(F)(F)F)n1 | inactive
CCn1cc(C(=O)N2CCc3ccccc3C2)c(=O)c2cc(S(=O)(=O)N3CCCCC3)ccc21 | inactive
Cc1ccc(-n2nc3c(c2NC(=O)c2ccc(OC(C)C)cc2)CS(=O)C3)cc1 (stereo not drawn) | inactive
CCOc1cccc(C(=O)Nc2nccs2)c1 | inactive
CCCCn1c(C(C)NC(=O)c2cccs2)nc2ccccc21 (stereo not drawn) | inactive
Cc1ccc(-c2c(C(=O)N3CCOCC3)oc(=O)c3ccccc23)cc1 | inactive
O=C(CCN1C(=O)C2C3C=CC(C3)C2C1=O)N1CCN(c2ccccc2Cl)CC1 (stereo not drawn) | inactive
COC(=O)C1=C(C)NC(C)=C(C(=O)OC)C1c1ccc2ccccc2n1 | inactive
CCCCOc1ccc(CN2CCC(O)CC2)cc1 | inactive
O=C(c1ccc2nc(N3CCCCC3)sc2c1)N1CCN(Cc2ccc3c(c2)OCO3)CC1 | inactive
CCCS(=O)(=O)c1nnnn1-c1cccc(OC)c1 | active
O=C(/C=C/Nc1ccc(F)cc1)c1ccco1 | inactive
CC(=O)N1CCc2cc(S(=O)(=O)CCC(=O)O)ccc21 | inactive
CCOc1cc(N2CCOCC2)c(OCC)cc1NS(=O)(=O)c1ccc(Cl)s1 | active
CCOc1ccc(NC(=O)CCCc2cc(-c3ccc(OCC)cc3)on2)cc1 | inactive
c1cncc(CNc2c3c(nc4nnnn24)CCCC3)c1 | inactive
CCOC(=O)N1CCN(C(=O)CN(c2cccc(C(F)(F)F)c2)S(C)(=O)=O)CC1 | inactive
Cc1ccc(-n2ncc3c(=O)[nH]c(SCC(=O)N4CCC(C)CC4)nc32)cc1C | inactive
COc1ccc(NC(=O)c2cc(CN3C(=O)c4ccccc4C3=O)ccc2OC)cn1 | inactive
CCOC(=O)c1cccc(NC(=O)c2cccnc2)c1 | inactive
COc1cc(C2C(C#N)=C(N)Oc3cc(N(C)C)ccc32)cc2c1OCO2 (stereo not drawn) | active
COc1ccc2sc(NC(=O)c3ccco3)nc2c1 | active
Cc1ccc(-c2noc(-c3ccccc3Br)n2)cc1 | inactive
CCN1CCN(C(=O)c2cc3cc4ccc(OC)cc4nc3s2)CC1 | inactive

SMILES | outcome
Cc1ccc(C)c(C(=O)CN2C(=O)c3ccccc3S2(=O)=O)c1 | inactive
CCCCOc1ccc(Br)cc1/C(C)=N/NC1=NCCN1 | inactive
Cc1csc(NC(=O)CSc2nnc(-c3ccoc3C)o2)n1 | inactive
COc1ccccc1C(=O)Nc1nnc(-c2ccco2)s1 | inactive
CCc1nn(C(C)C(=O)NCCN2CCN(c3cccc(C)c3C)CC2)c(=O)c2cc3occc3n12 (stereo not drawn) | inactive
CCOC(=O)c1[nH]c(C)c(C(=O)Nc2ccccc2C)c1C | active
CCOc1ccc(-c2cc(CCCC(=O)Nc3cccc(OC)c3)no2)cc1 | inactive
CC1=C(C)C(=O)N(c2ccc(C(=O)O)cc2)C1=O | inactive
CCOc1ccccc1NC(=O)C1C2C=CC(C2)C1C(=O)O (stereo not drawn) | inactive
CCc1ccc(-c2cn3nc(C)c(C)nc3n2)cc1 | active
CCOc1ccc(C2=Nn3c(nnc3-c3ccccc3OC)SC2)cc1 | active
Cc1nnc(NC2=NCCCCC2)o1 | inactive
Cc1sc2nc(CSc3nnc(Cc4cccs4)n3C3CCCCC3)[nH]c(=O)c2c1C | inactive
COc1ccc(-c2cn3cc(C)ccc3n2)cc1OC | inactive
c1ccc(N2CCN(c3nc4cc5c(cc4s3)OCO5)CC2)cc1 | inactive
CCOC(=O)c1ccc2nc3c(cc2c1)CCS3 | inactive
Cc1cccc(C)c1NC(=O)Cn1c(CN2CCCCC2)nc2ccccc2c1=O | inactive
C=CCn1c(/N=C/c2ccc(N(C)C)cc2)nc2ccccc21 | inactive
Cc1nc2cc(C(=O)O)ccc2n1C1CCCCC1 | inactive
COc1ccc(S(=O)(=O)Nc2nnc(C(C)(C)C)s2)cc1 | inactive
O=C(CCS(=O)(=O)c1cccs1)N1CCCC1 | inactive
COC(=O)N1CC=CC1(C)C(=O)NCC1CC1 (stereo not drawn) | inactive
C=CCOc1cc(C)nc(-c2ccccc2O)n1 | inactive
Cc1ccc(C(=O)Nc2cccc(C(=O)N3CCN(C)CC3)c2)cc1 | inactive

SMILES | outcome
CCOc1cc(OCC)cc(C(=O)O)c1 | inactive
CCCC(=O)Nc1ccc(-c2nc3cc(C)c(C)cc3o2)cc1 | inactive
c1ccc2c(c1)CCN(c1nc3cc4c(cc3s1)OCO4)C2 | inactive
CCSc1nnc(NC(=O)CSc2nc3c(c(=O)n2C)SC(C)C3)s1 (stereo not drawn) | inactive
Cc1cc(C)n(-c2ccc(C(=O)OCc3nnc(-c4ccccc4)o3)cc2)n1 | inactive
Cn1ccnc1SCc1cn2ccccc2n1 | inactive
CC(C)CC(=O)Nc1cc2nn(-c3ccccc3)nc2cc1Cl | inactive
Cc1nc2ncnn2c(N2CCC(C(=O)NCC3CCCO3)CC2)c1Cc1ccccc1 (stereo not drawn) | inactive
Cc1ccc(C(=O)N(c2ccccn2)C(C)c2ccco2)cc1 (stereo not drawn) | inactive
CN(C)CCCN1c2ccccc2Sc2ccc(Cl)cc21 | inactive
CCCOC(=O)c1ccc(Oc2c(-c3ccc(OC)cc3O)n[nH]c2C)cc1 | inactive
CCN(CC)S(=O)(=O)c1ccc2nc(NC(=O)c3cccs3)sc2c1 | inactive
COc1ccc(S(=O)(=O)N[C@@H](Cc2ccccc2)C(=O)N2CC[C@@]3(O)CCCC[C@H]3C2)cc1 | inactive
c1ccc(-c2noc(-c3ccccc3-c3ccccc3)n2)cc1 | inactive
O=C(Nc1nc2ccccc2[nH]1)c1ccc(F)cc1 | active
CC(=O)Nc1ccc(NC(=O)c2ccccc2C)cc1 | inactive
Nc1ccc2nc(-c3ccccc3)[nH]c2c1 | inactive
CC(=O)N(CCc1ccccc1C)Cc1cc2cc3c(cc2[nH]c1=O)OCO3 | inactive
O=C1CC(c2ccc3c(c2)OCO3)Sc2nc3ccccc3n21 (stereo not drawn) | active
O=C(NCCN1CCOCC1)c1ccc(F)cc1 | inactive
COc1ccc(-c2cc(=O)c3ccccc3s2)cc1 | inactive
CSc1cc(-c2ccccc2)n(Cc2ccc(Cl)cc2Cl)c(=O)c1C#N | inactive
Cc1cc(C)cc(-c2nc(-c3ccncc3)no2)c1 | inactive
Cc1nc2sc(C(c3cccs3)N3CCN(c4ccccc4)CC3)c(O)n2n1 (stereo not drawn) | inactive

SMILES | outcome
CC(CNS(=O)(=O)c1cc(Cl)ccc1Cl)CN(C)C (stereo not drawn) | inactive
COc1ccc(C)cc1S(=O)(=O)N1CCC(C(=O)NCCC2=CCCCC2)CC1 | inactive
CCCCCc1ccc(-c2ccc(=O)[nH]n2)cc1 | inactive
COC(=O)[C@@]1(Cc2ccc(OC)cc2)[C@H]2c3cc(C(=O)N4CCCC4)n(CCF)c3C[C@H]2CN1C(=O)c1ccccc1 | inactive
Cc1ccc(S(=O)(=O)Nc2ccnc3ccccc23)cc1 | inactive
COCCOC(=O)C1=C(C)NC2=C(C(=O)CCC2)C1c1cc2c(cc1Br)OCO2 (stereo not drawn) | inactive
Cc1cccc(NC(=O)CSCc2c(C)noc2C)c1C | inactive
CC(=O)c1c(C)[nH]c(C(=O)Nc2ccc(C)cn2)c1C | active
CCOC(=O)N1CCN(C(=O)c2ccccc2-c2ccccc2)CC1 | active
COc1ccccc1OCC(=O)Nc1nc(-c2ccc(S(=O)(=O)N3CCOCC3)cc2)cs1 | inactive
CCC(=O)NCC(c1cccs1)N1CCOCC1 (stereo not drawn) | inactive
CCOc1ccccc1NC(=O)Cn1nnc(C(=O)NCc2ccco2)c1N | inactive
CCCn1c(N)c(C(=O)CSc2nc(C)cs2)c(=O)[nH]c1=O | inactive
COc1ccc(OCc2nc3ccccc3[nH]2)cc1 | inactive
Cn1nnnc1Sc1ncnc2scc(-c3ccc(F)cc3)c12 | inactive
Oc1cccc2ccc(Nc3ccccn3)nc12 | active
CCOc1ccc(OCc2ccc(C(=O)Nc3cccc(C)n3)o2)cc1 | inactive
COc1cccc(C(=O)Nc2ccc(C(=O)O)cc2)c1 | inactive
O=C(c1cccs1)N1CCN(S(=O)(=O)N2CCCCC2)CC1 | inactive
COc1ccc(C2C(=O)c3ccccc3C2=O)c(OC)c1 | inactive
c1ccc(-n2nnc3c(N4CCOCC4)ncnc32)cc1 | active
Cc1nnc(SCCn2c(N3CCN(C)CC3)nc3c2c(=O)[nH]c(=O)n3C)s1 | inactive
CS(=O)(=O)N(Cc1ccccc1)c1ccccc1C(=O)N1CCN(c2ccccc2)CC1 | inactive
CC(C)COC(=O)CNc1n[nH]c(=S)[nH]c1=O | inactive

SMILES | outcome
Cc1ccc(C)c(CN2C(=O)C3(OCCCO3)c3ccccc32)c1 | inactive
O=C(c1cc(-c2cccc(O)c2)on1)N1CCOCC1 | inactive
Oc1ccc(CN2CCc3ccccc3C2)c2cccnc12 | inactive
O=C(Nc1ccon1)c1cc2c(s1)CCCCCC2 | inactive
O=C(Nc1nc2ccccc2s1)c1ccc(Cl)s1 | inactive
CCOC(=O)c1[nH]c(C)c(C(=O)Nc2cc(Cl)ccc2C)c1C | active
COC(=O)Nc1nc2ccc(C(=O)c3ccccc3)cc2[nH]1 | inactive
COc1cccc(CNc2ccc(F)c(Cl)c2)c1OC | inactive
COC(=O)CCn1nnc(-c2ccc(C)cc2)n1 | inactive
COc1ccc(CNC(=O)c2ccc3c(c2)N(C)C(=O)CS3=O)cc1 (stereo not drawn) | inactive
Cc1ccsc1C(=O)OCc1csc(-c2ccccc2)n1 | active
Cc1nc2ccc3nc(NC(=O)c4ccc5c(c4)OCCO5)sc3c2s1 | inactive
CCn1ncc(Br)c1C(=O)Nc1ccc(C(=O)OC(C)C)cc1 | inactive
CN1C(=O)c2c(sc3c2CC(C)(C)SC3)N2CCN=C12 | inactive
FC(F)C(F)(F)C(F)(F)C(F)(F)c1cc(-c2ccccc2)n[nH]1 | inactive
c1ccc(-c2noc(-c3cccc4ccccc34)n2)cc1 | inactive
C=CCn1c(C)cc(C(=O)CSc2nc3ccccc3c(=O)[nH]2)c1C | inactive
CC(C)N(Cc1nc(-c2ccc(Cl)cc2)no1)C(=O)CN(C)S(=O)(=O)c1ccc(Cl)cc1 | inactive
O=C1/C(=C/c2ccccc2)CCCc2ccccc21 | inactive
Cc1ccc(NC(=O)N2CCOCC2)c(C)c1 | inactive
Cn1cc(C(=O)c2ccccc2)cc1-c1nc2ccccc2n1C | inactive
O=C(Cc1cccs1)NCc1cccs1 | inactive

From PubChem BioAssay AID618 (Sanford-Burnham Center for Chemical Genomics, 2007)
